IL2 activator: activates IL-2 in a cell-based reporter assay; IL-2 activation reporter assay, cell-based qHTS; stimulated with anti-CD3/CD4/CD28 beads; in transgenic mouse T cells; activation, % (series mostly up to about 46 µM); hit rate 0.065% among 360,000; in the data active = activation above about 50%; inconclusive = mostly about 30% to 49%; also: 0% is about no effect
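Readout is EGFP and DsRed signal by fluorescent plate cytometry after 18 h at 37 degrees C. Transgenic mouse T cells (750/well) received compound for 60 min before bead stimulation (anti-CD3, anti-CD4, anti-CD28); memory T cells served as non-tolerant control.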
TCR act: activators of T cell receptors; primary human leukocytes, anti-CD3, IL-2 HTRF, 48 h; Potency, µM (top dose mostly 9.22 µM), inactives show top-dose activation of IL-2 secretion, actives largely listed as activators; 330,000 tested, under 10 active; also: % of control where 0% means no effect
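1) Mix primary human leukocytes, a-CD3 beads and compound. 2) Incubate 48 hr. 3) Add HTRF IL-2 reagents (a-IL-2-K, a-IL-2-d2).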
BRCA1 expr up: BRCA1 expression activation; MCF7-BRCA1-FFLuc reporter, luminescence, 48 h; response scale: scaled: vehicle 0%, 10 µM genistein 100%; Potency, µM (top dose mostly 46.1 µM), without a hit: at the highest dose activation, hits mostly activators; hit rate 1.1% among 380,000; AID 624202; also: potency is read from the fitted curve at half-maximal effect; nearly all actives have a fitted effect of over 80% in size
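MCF7 cells carrying a BRCA1-firefly luciferase reporter (2000 cells/well, phenol-red free MEM) were attached for 2 h at 37 °C, then given compounds for 48 h. Luminescence was read 15 min after luciferase reagent; activity normalized to genistein (10 microM) and DMSO.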
uPA generation: inhibitors of cell surface uPA generation | hit rate 0.31% among 330,000 | Potency, µM (doses to about 38.3 µM), inactives show at the highest dose activity change, negative = inhibition, usual class: inhibitors | cell surface uPA generation assay, qHTS; active = well fitted inhibition curve with a large enough effect; inconclusive = small, poorly fitted or top-dose-only effect; inactive = no such curve, though single readings can be large or run the other way; tested in mouse RAW 264.7 cells; also: potency is read from the fitted curve at half-maximal effect; % is scaled to controls: 0 for no effect and ±100 for the full control effect; nearly all actives have a fitted effect of over 55% in size
p53 reactivation: re-activators of mutant p53. H1299 p53-A138V BP100-luciferase reporter, luminescence, 24 h. Potency, µM (series often up to 92.2 µM), without a hit: top-dose activity change, positive = activation, hits mostly activators. hit rate 0.063% among 320,000. AID 504706; also: potency is read from the fitted curve at half-maximal effect; % of control where 0% means no effect; nearly all actives have a fitted effect of over 45% in size
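H1299 (p53-null), stable ts p53-A138V + BP100-Luc; 1000 cells/well, Opti-MEM/10% FBS; cpd 4 pt, 1:5; 24 h, 37 deg C, 5% CO2; detection reagent 10 min RT; luminescence.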
Starred values were filed as active, the others as inactive; ? = inconclusive; . = no result shown; [ ] = remark or other dose. Sampled rows, rich in hits. Any-hit rate of the full collection: about 1.4%. Unless noted, calls follow the shape of the dose curve; as a rule, active = well fitted curve in the direction sought with a large enough effect; inconclusive = small, poorly fitted or top-dose-only effect, or another doubt; inactive = no such curve, though single readings can be large; an effect the other way counts as inactive or inconclusive.

SMILES | IL2 activator | TCR act | BRCA1 expr up | uPA generation | p53 reactivation
Cc1ccc(-n2ncc(C(=O)Nc3cc(Cl)ccc3Cl)c2C2CCNCC2)cc1 | 0.4 | 0.1% | -32.0% | -4.8% | 8.7%
COc1ccc(-c2cc(=O)c3cc(OC)ccc3o2)cc1 | 0.2 | -42.2% | ? | 1.41µM* | ?
CCn1cc(C(=O)Nc2ccc(C(C)C)cc2)c2cc(OC)c(OC)cc2c1=O | . | . | 0.0% | . | .
COc1ccc(CNc2nc(-c3ccc(OC)cc3)cc(C(F)(F)F)n2)cc1 | . | . | -27.1% | . | .
CCC(=O)Nc1cc(-c2cccc(C)c2)nn1-c1ccccc1 | . | . | -0.2% | . | .
COC(=O)c1sc(-c2ccc(Cl)cc2)cc1N | -1.6 | 5.4% | 3.98µM* | -6.7% | 5.8%
CN(C)CC(CCCCC(CN(C)C)C(=O)c1ccccc1)C(=O)c1ccccc1 (centres undefined) | -4.0 | -5.2% | -54.8% | 10µM* | ?
O=C(NN=Cc1ccccc1O)c1cccc([N+](=O)[O-])c1 | -0.6 | 1.4% | -112.0% | -14.3% | .
COc1ccccc1NC(=O)CSc1nnc(-c2ccco2)o1 | -0.5 | -0.9% | 1.8% | 1.0% | 7.9%
Fc1ccccc1Cn1nnc(-c2ccc3c(c2)OCO3)n1 | 3.4 | 2.5% | ? | -5.1% | ?
COc1ccc2c(c1OC)C(=O)N1c3ccccc3SC21 (centres undefined) | 0.3 | 9.2% | 5.01µM* | -13.5% | ?
Cc1ccc(Cl)cc1N1CCN(C(=O)c2ccc3c(Cl)c4c(nc3c2)CCCC4)CC1 | . | . | 12.8% | . | .
Cc1cc(C)n(-c2ccc(C(=O)NC3=NCCS3)cc2)n1 | 1.5 | 1.0% | 11.2µM* | . | 17.3%
O=c1c2ccccc2nc2ccc(NCc3ccco3)nn12 | -2.0 | -1.8% | 3.55µM* | -9.6% | ?
CCCc1cc(C(=O)N/N=C/c2cccn2C)cs1 | -0.7 | . | 7.94µM* | -3.3% | -17.0%
COc1ccc(CNC(=O)CSc2ccsc2[N+](=O)[O-])cc1 | 2.6 | 0.2% | 10µM* | -5.1% | -6.1%
CC(=O)c1cccc(NC(=O)c2cc(C(C)C)on2)c1 | -0.3 | 0.0% | 3.16µM* | -20.8% | ?
Oc1ccc(/C=N/Nc2ncc(Cl)cc2Cl)cc1 | 0.4 | -0.3% | 12.6µM* | -16.0% | 11.5%
Cc1nc2n(c(=O)c1CCN1CCC(c3noc4cc(F)ccc34)CC1)CCC[C@@H]2O | . | . | 1.7% | . | .
CCc1ccc(-n2c(C)cc(/C=N/NC(=O)c3ccncc3)c2C)cc1 | 0.3 | 3.0% | -18.9% | -14.5% | -5.5%
O=C(Nc1ccccc1F)c1ccn[nH]1 | -0.2 | -0.7% | 12.8% | -1.6% | 17.4%
CC(=O)c1ccc(Nc2c([N+](=O)[O-])ccc3nonc23)cc1 | 0.2 | 1.2% | -14.8% | -0.1% | -2.7%
Cc1cc(/C=N/NC(=O)c2cccc([N+](=O)[O-])c2)c(C)n1-c1ccccc1 | 1.9 | -4.2%[46.1 µM] | 12.6µM* | -5.9% | 23.7%
Cc1c(Cl)ccc2sc(N3CCN(C(=O)C4CC4)CC3)nc12 | . | . | 0.0% | . | .
Cc1nn(C(C)(C)C)c(C)c1/C=N/OC(=O)Nc1ccc(Cl)c(Cl)c1 | -0.6 | -2.5% | -94.2% | -5.2% | -11.8%
SMILES | IL2 activator | TCR act | BRCA1 expr up | uPA generation | p53 reactivation
O=C(NC(=S)Nc1nc2c(s1)CCCC2)c1ccccc1 | 0.8 | -4.0%[46.1 µM] | 27.8% | 4.3% | ?
CC(C)c1cc(C(=O)Nc2cc(Cl)ccc2O)no1 | -0.1 | . | ? | -8.0% | ?
Cc1cnc(NC(=O)c2ccc3c(c2)OCCO3)s1 | 0.0 | 5.2% | ? | ? | -18.5%
Clc1cnc(N/N=C/c2cccs2)c(Cl)c1 | -0.2 | 3.0% | ? | -8.5% | ?
CCOc1ccc(-c2cc3c(=O)n(Cc4nc(-c5ccc(OCC)c(OC)c5)oc4C)ccn3n2)cc1Cl | . | . | 2.6% | . | .
CCc1ccc(NC(=S)NC(=O)CC(C)C)cc1 | -0.3 | -1.8%[46.1 µM] | 6.31µM* | -8.4% | ?
Cc1c(C(=O)N/N=C/c2ccccc2)[nH]c2ccc(Cl)cc12 | -0.5 | -6.6%[46.1 µM] | -2.0% | 2.82µM* | ?
COc1cccc(CC(=O)N2CCC(n3nccc3NC(=O)C3CC3)CC2)c1 | -0.6 | -3.6% | -18.4% | -1.1% | 8.4%
COc1ccc(-c2nc3ccccn3c2NCc2ccc3c(c2)OCO3)cc1 | -1.9 | 1.8%[46.1 µM] | 7.94µM* | 0.2% | 22.2%
CN1OC[C@@H]2CN[C@H](c3ccc(-c4cccc(F)c4)cc3)C[C@@H]21 | -1.7 | . | 11.2µM* | . | .
CC(C)c1cc(C(=O)Nc2cccc(Cl)c2)no1 | -1.3 | 7.4% | 7.08µM* | . | 24.2%
CC(=O)Nc1ccc2[nH]ccc2c1 | 0.4 | -5.5% | -4.1% | 6.7% | .
O=C(c1ccc2c(c1)OCCO2)N1CCN(c2nc(-c3cccs3)nc3ccccc23)CC1 | . | . | -11.5% | . | .
COc1cccc2c1C(=O)/C(=C\c1ccc(N(C)C)cc1)C2 | . | . | -18.0% | . | .
N=c1n(CC(=O)c2ccc([N+](=O)[O-])cc2)c2ccccc2n1Cc1ccccc1 | 8.5 | -1.9%[46.1 µM] | -53.6% | 9.2% | 4.9%
CC(=O)c1cccc(NC(=O)c2cc(-c3ccco3)on2)c1 | 0.8 | -0.4% | 10µM* | 2.9% | ?
O=S(=O)(c1ccc2c(c1)CCC2)N1CCN(c2nc(-c3ccccc3)nc3ccccc23)CC1 | . | . | 0.0% | . | .
COc1cccc(COc2ccc3c(C)cc(=O)oc3c2)c1 | -7.0 | -15.3% | 2.82µM* | -6.6% | ?
CCOC(=O)Cc1c(C)nc2c(-c3cccc(Br)c3)cnn2c1C | 0.3 | -2.7%[46.1 µM] | -46.4% | 1.5% | 10.7%
COc1cc(/C=C/c2cc(C(=O)O)c3ccccc3n2)ccc1OC(F)F | 0.2 | -6.6% | 2.51µM* | 2.82µM* | 3.1%
O=[N+]([O-])c1ccc2c(c1)C=C/C2=C\c1ccc(C=S)cc1 | . | . | 5.62µM* | . | .
O=C(N/N=C/c1cccc2ccccc12)c1cccnc1 | 2.4 | -49.8% | ? | 0.0% | 2.2%
Cc1cccc(CCN=c2c([N+](=O)[O-])nn(-c3ccccc3)n2O)c1 | -0.5 | -2.4% | 0.9% | ? | ?
COc1cc2c(NC3CCN(C)CC3)nc(N3CCCN(C)CC3)nc2cc1OCCN(C)C | . | . | -6.8% | . | .
COc1ccc(-c2nc3ccc(C)cn3c2NCc2ccccc2)cc1SC1CCCCC1 | -0.7 | -3.4% | -31.7% | 3.16µM* | -5.9%
O=C(NCc1ccccn1)c1cc(-c2ccccc2)nc2ccccc12 | 0.6 | -3.1%[46.1 µM] | -3.1% | 2.0% | -0.2%
